# Experimental data taken from ChEMBL document CHEMBL3988442, “University of Dundee, Small-Polar-MMV Screening Library” (2021).
# Out of some 48,000 compounds screened, about 13,000 (27%) showed an effect of 50% or more. The list shows a part of the results.
# Test system: Wolbachia pipientis
# Test: Anti-Wolbachia Cell-Based Screen
# Format: functional
# Design: scale not given: in the data most compounds retested in dose-response had high values
# Conditions: 5 µM
row,SMILES,Percent Effect [%]
1,CN(c1ccccc1)S(=O)(=O)c1cc2c(c(C(=O)O)c1)OCCO2,4.597
2,NC(=O)C(NC(=O)COC1CCCC1)c1ccccc1 (stereo not given),-1.81
3,O=C(O)C(F)(F)F.O=C(O)C(F)(F)F.c1ccc(CN2CCOCC3(CCN(C4CCOCC4)C3)C2)cc1 (stereo not given),-14.02
4,Cc1ccccc1S(=O)(=O)NC(=O)CSc1ccc2c(c1)OCCO2,-12.34
5,Cn1cnnc1CNC(=O)C1CCCN(Cc2ccccc2)C1 (stereo not given),-10.08
6,CCOc1ncccc1C(=O)N1CCCC1c1c(C)nn(C)c1Cl (stereo not given),122.7
7,COc1ccccc1CC1CCCN(C(=O)c2nccnc2N)C1 (stereo not given),7.342
8,COc1ccc(CN2CCC(c3nnc(-c4scnc4C)o3)CC2)cc1,115.7
9,Oc1nc(C2CC2)nc2c1nnn2C1CCN(Cc2ccoc2)CC1,197.8
10,Cc1ncsc1-c1nnc(C2CCN(Cc3ccccc3F)CC2)o1,106.9
11,CC(C)S(=O)(=O)N1CCOC(CCc2ccccc2)C1 (stereo not given),-8.11
12,COc1cc(NCCNC(=O)c2ccc3[nH]ccc3c2)cc(OC)c1,-37.35
13,CC(=O)NCCc1cn(-c2cc(F)ccc2C)cn1,0.929
14,COc1ccc(S(=O)(=O)NCCC(O)c2ccccc2)c(C)c1 (stereo not given),8.858
15,Cc1nc(C)c2c(n1)CCN(Cc1ccsc1)CC2,5.852
16,Cc1noc(NCc2cn(C)nc2-c2ccncc2)n1,86.63
17,Cc1nc(C)c(CN2CCOC(Cc3ccccc3Cl)C2)nc1C (stereo not given),-25.93
18,NC(=O)CCn1ccc(NC(=O)c2ccc(OCC3CC3)cc2)n1,-25.96
19,O=C(O)c1c[nH]c2cc(NS(=O)(=O)c3cccc(F)c3F)ccc12,98.18
20,CC(C)[C@H](NS(C)(=O)=O)C(=O)NCc1cc(-c2ccccc2)n[nH]1,101.1
21,CC(C)c1noc(CNc2ccc(OC(F)F)cc2OC(F)F)n1,-33.16
22,O=C1C(Nc2ncccn2)CCN1c1ccccc1OC(F)F (stereo not given),-3.338
23,Cc1cccc2[nH]c(-c3cn(C4CCNCC4)nn3)nc12,-0.8234
24,CCS(=O)(=O)N1CCc2ccc(NC(=O)Nc3cccc(F)c3)cc21,144.6
25,O=C(c1ccccc1)N1CC[C@H]2C[C@@H](c3nnc(C4CC4)o3)O[C@@H]2C1,70.82

row,SMILES,Percent Effect [%]
1,CC(=O)N1CC2(CCN(Cc3ccc(Cl)cc3)CC2)Cc2ccccc21,118.6
2,Cc1csc(CNC(=O)Nc2cc(C(F)(F)F)c[nH]c2=O)n1,-4.751
3,O=C1CCOCCN1Cc1ccc(Cl)c(Cl)c1,9.877
4,COc1ccc2[nH]nc(CN3CCC(C(C)N4CCCC4)CC3)c2c1 (stereo not given),-10.16
5,CCc1nsc(N2CCCN(C(=O)COc3ccccc3)CC2)n1,6.055
6,Cc1ccn(CC(=O)N2CC[C@@H](c3ccc4ccccc4c3)[C@H](O)C2)n1,0.6829
7,O=C(NCCN1CCOCC1)NCC(O)c1cccc(F)c1 (stereo not given),-0.6049
8,CS(=O)(=O)N1CCc2ccc(=O)n(CC3CCOCC3)c2CC1,-13.75
9,Oc1nc(N2CCOCC2)nc2c1CCN(Cc1cccnc1)CC2,-6.583
10,CC(=O)Nc1ccc(S(=O)(=O)Nc2c(F)cccc2F)cc1,12.85
11,O=C(NCCO)C1(Cc2cc(-c3ccc(F)cc3F)no2)CCOCC1,-8.546
12,CCCC(=O)N1CCCC(c2ccccn2)C1 (stereo not given),152.5
13,COC(=O)c1cccc2nc([C@H]3CCN(C4CCN(C)CC4)C3)oc12,-2.242
14,CCCNC(=O)C(C)Nc1ccn(Cc2ccccn2)n1 (stereo not given),6.912
15,NC(=O)COc1cccc(C(=O)N2CCCC(n3cccn3)C2)c1 (stereo not given),-6.954
16,CN(Cc1cccs1)C(=O)CN1CCCC(Cn2cncn2)C1 (stereo not given),104.7
17,N#Cc1ccccc1OCCN1CCCCC1Cn1cncn1 (stereo not given),-1.923
18,CC(=O)NC1CCc2ccc(S(=O)(=O)NCc3ncccc3C)cc21 (stereo not given),37.01
19,CSc1ncc(C(=O)NCc2cc3n(n2)CCCN(CC(C)C)C3)cn1,10.82
20,O=S(=O)(NCCSc1nccn1C1CC1)c1ccccc1,5.63
21,CCc1nc(-c2cccc(C(=O)O)c2)no1,110.9
22,CC(C)c1n[nH]c(C2CN(CCc3cccs3)CCO2)n1 (stereo not given),96.38
23,O=C(COc1ccccc1)N1C[C@@H]2COC[C@]2(COc2cccnc2)C1.O=C(O)C(F)(F)F,107.1
24,OC1(CNCCc2nc3c(s2)CCCC3)CNCCOC1 (stereo not given),109
25,COc1ccc(Cl)cc1NCC(=O)N(Cc1ccccn1)C1CC1,-7.935

row,SMILES,Percent Effect [%]
1,Cc1cc(C(=O)NCC(O)c2ccc(Cl)s2)c(C)o1 (stereo not given),-36.26
2,Cn1ccc(CNC(=O)Nc2ccc(S(=O)(=O)C(F)F)cc2)c1,-20.88
3,O=C(O)C(F)(F)F.O=C(O)C(F)(F)F.O=C(c1ccncc1)N1CCOC2(COCCN(c3cccnc3)C2)C1 (stereo not given),-8.352
4,Cc1nccn1C1CCCN(C(=O)c2cc(O)nc3ccccc23)C1 (stereo not given),-15.61
5,Cc1ccc2nc(CN3CCC(O)(CN4CCCC4)CC3)cc(O)c2c1,3.677
6,CC(C)COCCCNC(=O)NCC(O)c1cccc(F)c1 (stereo not given),93.97
7,c1ccc(N2CCCC(c3nc(-c4cccnn4)no3)C2)nc1 (stereo not given),-11.75
8,CSCCCN1CCC[C@]2(C(=O)O)CN(c3cnccn3)CC[C@@H]12,-18.46
9,CCn1nc(CC(C)C)cc1C(=O)N1CCOCC(O)C1 (stereo not given),14.61
10,O=C(c1cccc(-n2cccn2)c1)N1CCCOC(CN2CCCC2)C1 (stereo not given),2.221
11,Cc1ccc(NC2CCN(C(=O)Cc3cccc(F)c3)CC2)nn1,5.367
12,CC(=O)c1ccc(C(=O)Nc2ccnc(N(C)C)n2)cc1,-0.9205
13,Cc1[nH]c(-c2ccccc2)nc1C(=O)N1CC[C@H](CO)[C@@H](O)C1,5.886
14,O=C(O)C(F)(F)F.O=C(c1ccc[nH]1)N1CCO[C@]2(CCC[C@@H]2COc2cccnc2)C1,-3.807
15,COCCNC(=O)N1CCN(C(C)C(=O)NC(C)C)CC1 (stereo not given),2.251
16,CC1c2ncc(CN3CCN(C)CC3)n2CCN1Cc1cnn(C)c1.O=C(O)C(F)(F)F.O=C(O)C(F)(F)F.O=C(O)C(F)(F)F (stereo not given),96.74
17,O=C(c1scc2c1OCCO2)N1CCOC(Cc2cccc(F)c2)C1 (stereo not given),-18.9
18,CN(C)CC1(O)CCN(S(=O)(=O)c2ccc(F)c(F)c2)C1 (stereo not given),-14.25
19,O=C(C[C@@H]1COC[C@H]2CN(C3CCCC3)C[C@@H]12)N1CCCCO1.O=C(O)C(F)(F)F,2.72
20,Cc1ccc(C(=O)N2CC[C@H](Oc3cccnc3C)[C@@H](O)CC2)s1,123.3
21,COc1ccc2c(c1)CN(c1cc(N3CCCC3CO)ncn1)CC2 (stereo not given),-11.42
22,CN(CCn1ccc2ccccc21)C(=O)Cc1n[nH]c(=O)[nH]1,0.08952
23,Cc1nc(Nc2ncccn2)cc(C2CCCN2Cc2ncc[nH]2)n1 (stereo not given),97.78
24,Cc1nc(C)n(C2CCCN(C(=O)c3ccc4c(c3)COC4)C2)n1 (stereo not given),-5.905
25,Cc1oncc1C(=O)N1CCC2(CCN(Cc3cccnc3)C2=O)C1.O=C(O)C(F)(F)F (stereo not given),107.4

row,SMILES,Percent Effect [%]
1,O=C(O)C1CCN(c2ccc(Sc3ccc(Br)cc3)nn2)CC1,-8.294
2,CCc1ncncc1C(=O)N1CCCN(Cc2ccc(C)cc2)CC1,-0.6521
3,CNC(=O)C(C)(C)N(C)C(=O)c1cc(COc2ccccc2OC)[nH]n1,-2.904
4,CCc1cccc(C)c1NC(=O)C1CC(=O)N(Cc2ccccn2)C1 (stereo not given),16.74
5,Cc1ccc(CNc2ccn(CCC(N)=O)n2)c(Br)c1,-13.88
6,CC(C)CNC(=O)c1ccc(NC(=O)NCC2CC2)cc1Cl,-12.02
7,NC(=O)CC1CCN(C(=O)c2csc(-c3ccccc3F)n2)CC1,-1.67
8,CCS(=O)(=O)N1CCC[C@]2(C(=O)N(C)C)CN(c3ncccn3)C[C@@H]2C1.O=C(O)C(F)(F)F,-12.08
9,Cc1cccc(C(C(=O)NCCCc2ccccn2)N(C)C)c1 (stereo not given),0.3434
10,Cl.Cn1nc(C2CCCN(Cc3cccc(F)c3)C2)c2nccnc21 (stereo not given),5.539
11,CS(=O)(=O)N1CCc2ncc(CNC(=O)C3CCC3)n2CC1,95.01
12,COCCN(C)C(=O)Cn1cccc(OC)c1=O,-3.023
13,O=C(NCC1CCS(=O)(=O)C1)Nc1ccccn1 (stereo not given),11.69
14,CN(C)c1ncc2c(n1)N(C)CCN(CC1CC1)C2=O,109.4
15,Fc1ccc(-c2n[nH]cc2-c2ccnc(NCCN3CCCC3)n2)cc1,7.952
16,O=C(NC1CC1)c1cccc(Oc2ccc3nncn3n2)c1,135.1
17,Cc1cc(F)ccc1S(=O)(=O)N(C)CC(N)=O,-0.8212
18,CCN(C)c1ncnc2c1CCN(C(=O)c1ccccn1)CC2.O=C(O)C(F)(F)F.O=C(O)C(F)(F)F,-0.1551
19,Cl.NC(=O)c1ccc(CNC2CC2)cc1,11.53
20,CN(C)c1ccc(C(=O)N2CCCCC2CC(N)=O)c(F)c1 (stereo not given),-10.13
21,CCn1cc(-c2cc(C(F)(F)F)n(CCCN)n2)cn1,69.39
22,CCc1n[nH]c(C2CN(CC(=O)NCCc3ccsc3)CCO2)n1 (stereo not given),-8.362
23,CC(=O)Nc1nc(C(=O)N2CCCC2c2ccccc2C)cs1 (stereo not given),-3.064
24,Cc1ccc(CNC(=O)c2c[nH]nc2NC(=O)COCC2CC2)cc1,-19.21
25,Cc1nnc(N2CCN(C)C3(CCC(=O)N(CCO)CC3)C2)s1 (stereo not given),-2.989
